From PubChem BioAssay (NCI) come the findings set out here.

Compounds without any hit were thinned out: in the full panel of roughly 83,000, 20% have a hit.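 Plates (96-well) were seeded with cells, treated with compound at one concentration, and incubated for 48 hours before percent growth was determined.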 A number with no mark means an inactive call. Activity calls are given as the source filed them. Rule for the calls: active = growth percent below 10; inactive = the rest.

Holding throughout (test): NCI-60 one-dose screen, 48 h (100 = growth as untreated, 0 = no growth, -100 = all killed)
Details in all cases: 10 µM unless noted

Test [1] concerns SR leukemia.
The subject of test [2] is RPMI-8226 leukemia.
Test [3] has as its system OVCAR-8 ovarian.
Test [4] relates to OVCAR-5 ovarian.
The subject of test [5] is OVCAR-4 ovarian.
Test [6] concerns IGROV1 ovarian.
Test [7] relates to OVCAR-3 ovarian.
Test [8] deals with HS 578T breast.
The test system of test [9] is NCI/ADR-RES ovarian.
Test [10] has as its system T-47D breast.
In test [11] the test system is BT-549 breast.
The test system of test [12] is MDA-MB-435 melanoma.
The test system of test [13] is SW-620 colon.
In test [14] the test system is MCF7 breast.
The subject of test [15] is HCT-116 colon.
Test [16] relates to HCC-2998 colon.
In test [17] the test system is KM12 colon.
Test [18] deals with SK-OV-3 ovarian.

Regarding `O=CCCCOCc1ccccc1`, the growth was 96% in test [1]; 100% in test [2]; 103% in test [3]; 101% in test [4]; 98.6% in test [5]; 101% in test [6]. Besides, the growth was 110% in test [7]; 92.9% in test [8]; 97.4% in [9]; 102% in [10]; 103% in test [11]; 107% in test [12]. Moreover, the growth was 100% in test [13]; 91.7% in [14]; 105% in test [15]; 94.2% in test [16]; 102% in test [17].

As to `CC(C)=CC(=O)N[C@H]1CC[C@]2(C)C3CC[C@]4(C)C(C(C)N(C)C)=CCC4C3CCC2[C@H]1O` (stereo partly specified), the growth in [1] was 30.2%; in test [2], 5.55% (active); in test [3], 77.6%; in [4], 101%; in test [18], 115%; in [6], 51.3%. In addition, the growth in [7] was 31.2%; in [8] it was 57.1%; in [9] it was 71.6%; in test [10] it was 38.6%; in test [11], 54.4%; in [12], -33.8% (active). The growth in test [13] was -23.5% (active); in test [14], 11.4%; in [15], 2.25% (active); in [16] it was 35.8%; in test [17] it was 23.2%.

Regarding `O=C(/C=C/C12c3ccccc3C(c3ccccc31)C1C(=O)NC(=O)C12)c1ccco1` (stereo unspecified), the growth in test [1] is 13%; in test [2], -7.21% (active); in test [3] it was 5.8% (active); in test [4], 44.3%; in [18], 42.7%; in [6] it was 26.5%. The growth in test [7] is 11.7%; in test [8] it was 31.4%; in test [10], 18.6%; in test [11] it was 19.3%; in [12], 0.633% (active); in test [13] it was 27.4%. Further, the growth in [14] was 12.8%; in test [15], 7.57% (active); in test [16], 103%; in test [17], 12.9%.

With `Cn1c(C#N)ccc1-c1ccc(F)c(NC(=O)c2ccc(F)cc2)c1`, the growth in test [1] was 29.4%; in [2], 70.1%; in test [4], 85.4%; in [5], 85%; in [18] it was 80%; in test [6] it was 74.2%. Moreover, the growth in test [7] is 77%; in test [8], 71.5%; in test [9], 76.9%; in [10], 60.4%; in test [11], 80%; in [12], -11.2% (active). Besides, the growth in test [13] is 44.9%; in [14], 49.4%; in test [15], 77.4%; in test [16] it was 90.5%; in test [17], 60.9%.

For `N#Cc1c(-c2cccc(Cl)c2)cc(-c2cccnc2)[nH]c1=O`, the growth in test [1] was 21.9%; in [2], 88.8%; in test [4], 98.4%; in test [5], 102%; in [18] it was 90.7%; in [6] it was 72.4%. For the same compound, the growth is 47.2% in test [7]; 62.7% in test [8]; 80.3% in test [9]; 87.3% in test [10]; 72.5% in test [11]; 2.97% (active) in test [12]. Further, the growth in [13] is 71.1%; in test [14], 48.2%; in test [15], 72.4%; in [16], 98.6%; in [17], 65.6%.

Take `COC1/C=C/OC2(C)Oc3c(C)c(O)c4c(O)c(c(/C=N/N(c5ccccc5)c5ccccc5)c(O)c4c3C2=O)NC(=O)C(C)=C/C=C/C(C)C(O)C(C)C(O)C(C)C(OC(C)=O)C1C` (stereo unspecified): the growth in test [1] was 30.9%; in test [2], 22.6%; in test [4], 124%; in [5], 69.5%; in test [18] it was 84.8%; in test [6] it was 100%. Besides, the growth in test [7] is 59.1%; in test [8] it was 62.2%; in test [9], 91.9%; in [10], -3.9% (active); in [11], 88.9%; in test [12] it was 67.9%. In addition, the growth in test [13] is 4.75% (active); in test [14], 32.8%; in test [15], 38.7%; in test [16] it was 71.1%; in test [17], 55.6%.

Turning to `O=C(/C=C/C12c3ccccc3C(c3ccccc31)C1C(=O)NC(=O)C12)c1ccc(I)cc1` (stereo unspecified), the growth in test [1] is 25.2%; in test [2] it was 3.09% (active); in [3], 35.6%; in test [4], 73.4%; in [18], 83%; in test [6] it was 55.6%. Moreover, the growth in test [7] is 9.43% (active); in test [8] it was 49.1%; in test [9], 50.9%; in test [10], 38.9%; in test [11] it was 46.1%; in [13], 25%. Besides, the growth was 16.5% in test [14], 35.8% in [15], 100% in test [16] and 57.8% in [17].

With `N[C@@H]1CCC[C@H]1NCCCCN1C(=O)c2cccc3cc([N+](=O)[O-])cc(c23)C1=O`, the growth in test [1] is 4.54% (active); in test [2] it was 41.4%; in test [4], 72.5%; in test [5] it was 36.6%; in [18], 34%; in [6], 25.6%. For the same compound, the growth in test [7] was 45.6%; in [8], 64.7%; in [9] it was 73.4%; in test [10] it was 38.1%; in [11], 69.7%; in test [12], 43.4%. Besides, the growth in test [13] is 23.8%; in test [14], 17.2%; in [15], 11.3%; in [16], 48%; in test [17] it was 33.1%.

Turning to `Cc1ccc(S(=O)(=O)OCC#CCOS(=O)(=O)c2ccc(C)cc2)cc1`, the growth in test [1] is 10.8%; in [2], 20.2%; in test [3], 34.6%; in test [4] it was 112%; in test [18], 98.3%; in test [6], -40.2% (active). Besides, the growth in [7] was 12.4%; in test [8] it was 62.4%; in test [9], 31%; in test [10] it was -22.9% (active); in test [11] it was 54.9%; in test [12], 49.3%. The growth in [13] is 51.2%; in [14] it was 31%; in test [15] it was 24.7%; in test [16] it was 81.6%; in [17], 60.9%.
